From PubChem BioAssay AID1159580 (chemical genetic matrix, 2015)
Several values for one entry are separate records, joined by “and”; a condition that tells them apart may be missing. Equal values may be shown once. Hit rate of the full screen: of about 5,500 compounds, about 2,000 (36%) were called active. Not shown: some 18% with an inconclusive outcome. Rule as the data show it: active = normalized growth mostly below about 0.91 (no sharp cut-off); inconclusive = no clear call, values can overlap the other calls; inactive = mostly above about 0.92. This is one part of the list.

Assay: chemical genetic growth profiling, strain panel (AID 1159580);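 also: tested at 20 µM; growth read once vehicle control cultures reached saturation at 30 °C; 1 = growth at the plate median or of vehicle wells; lower values mean less growth of the strain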
Settings: S. cerevisiae deletion strains, growth OD

Measured: normalized growth

C1CCC(C(CC2CCCCN2)C2CCCCC2)CC1 (stereo not drawn)
active: locus YAL013W, strain DEP1, stronger effect = lower value 0.789 | locus YAL021C, strain ccr4, stronger effect = lower value 0.628 | locus YAL026C, strain drs2, stronger effect = lower value 0.0926 | locus YBR021W, strain FUR4, stronger effect = lower value 0.219 | locus YBR023C, strain chs3, stronger effect = lower value 0.884 | locus YBR231C, strain swc5, stronger effect = lower value 0.554 | locus YCL029C, strain bik1, stronger effect = lower value 0.873 | locus YDL035C, strain GPR1, stronger effect = lower value 0.493 | locus YDL074C, strain BRE1, stronger effect = lower value 0.585 | locus YDL101C, strain DUN1, stronger effect = lower value 0.173 | locus YDL134C, strain PPH21, stronger effect = lower value 0.209 | locus YDL192W, strain arf1, stronger effect = lower value 0.0725 | locus YDR069C, strain doa4, stronger effect = lower value 0.706 | locus YDR101C, strain arx1, stronger effect = lower value 0.911 | locus YDR137W, strain rgp1, stronger effect = lower value 1.32 [resistant] | locus YDR162C, strain NBP2, stronger effect = lower value 0.0586 | locus YDR318W, strain mcm21, stronger effect = lower value 0.646 | locus YDR388W, stronger effect = lower value 0.125 | locus YDR502C, strain sam2, stronger effect = lower value 0.594 | locus YEL061C, strain CIN8, stronger effect = lower value 0.658 | locus YER167W, strain BCK2, stronger effect = lower value 0.718 | locus YFR010W, strain ubp6, stronger effect = lower value 0.601 | locus YGL086W, strain mad1, stronger effect = lower value 0.333 | locus YGL248W, strain PDE1, stronger effect = lower value 0.227 | locus YGR135W, strain pre9, stronger effect = lower value 0.501 | locus YGR252W, strain gcn5, stronger effect = lower value 0.271 | locus YHR013C, strain ard1, stronger effect = lower value 0.842 | locus YHR129C, strain ARP1, stronger effect = lower value 0.742 | locus YHR142W, strain chs7, stronger effect = lower value 0.774 | locus YIL066C, strain RNR3, stronger effect = lower value 0.504 | locus YIL073C, strain SPO22, stronger effect = lower value 0.124 | locus YIR030C, strain dcg1, stronger effect = lower value 0.897 | locus YJL168C, strain set2, stronger effect = lower value 0.731 | locus YJL187C, strain SWE1 (second series), stronger effect = lower value 0.521 | locus YJR043C, strain POL32, stronger effect = lower value 0.722
0.169 (active) and 1.01 (inactive): locus YJL095W, strain BCK1, stronger effect = lower value
0.0919 (active) and 1.01 (inactive): locus YHR030C, strain SLT2, stronger effect = lower value
inactive: locus YAL030W, strain snc1, stronger effect = lower value 0.986 | locus YBL061C, strain skt5, stronger effect = lower value 0.935 | locus YBR009C, strain hhf1, stronger effect = lower value 0.955 | locus YBR171W, strain sec66, stronger effect = lower value 0.973 | locus YBR229C, strain ROT2, stronger effect = lower value 0.99 | locus YBR279W, strain paf1, stronger effect = lower value 0.969 | locus YCL011C, strain gbp2, stronger effect = lower value 0.97 | locus YCL016C, strain dcc1, stronger effect = lower value 0.955 | locus YCL061C, strain MRC1, stronger effect = lower value 0.992 | locus YCL069W, strain vba3, stronger effect = lower value 0.965 | locus YCR088W, strain abp1, stronger effect = lower value 0.96 | locus YDL005C, strain med2, stronger effect = lower value 0.983 | locus YDL040C, strain nat1, stronger effect = lower value 0.978 | locus YDL185W, strain tfp1, stronger effect = lower value 1.01 | locus YDR001C, strain nth1, stronger effect = lower value 0.967 | locus YDR159W, strain sac3, stronger effect = lower value 0.965 | locus YDR195W, strain ref2 1.13 | locus YDR297W, strain sur2, stronger effect = lower value 0.987 | locus YDR334W, strain swr1, stronger effect = lower value 0.972 | locus YDR335W, strain msn5, stronger effect = lower value 0.957 | locus YDR392W, strain spt3, stronger effect = lower value 0.871 | locus YEL003W, strain gim4, stronger effect = lower value 0.946 | locus YEL037C, strain rad23, stronger effect = lower value 0.974 | locus YEL061C, strain CIN8 (second series), stronger effect = lower value 0.973 | locus YER015W, strain faa2, stronger effect = lower value 0.979 | locus YER016W, strain bim1, stronger effect = lower value 0.972 | locus YER110C, stronger effect = lower value 0.935 | locus YER111C, strain swi4, stronger effect = lower value 0.991 | locus YER155C, strain BEM2 (second series), stronger effect = lower value 0.912 | locus YER155C, strain BEM2, stronger effect = lower value 0.957 | locus YGL078C, strain dbp3, stronger effect = lower value 0.999 | locus YGL167C, strain pmr1, stronger effect = lower value 0.989 | locus YGL173C, strain kem1, stronger effect = lower value 0.962 | locus YGL227W, strain vid30, stronger effect = lower value 0.991 | locus YGL240W, strain doc1, stronger effect = lower value 0.989 | locus YGL253W, strain hxk2, stronger effect = lower value 0.973 | locus YHR027C, strain rpn1, stronger effect = lower value 0.987 | locus YHR079C, strain IRE1 (second series), stronger effect = lower value 0.93 | locus YHR079C, strain IRE1, stronger effect = lower value 1.02 | locus YHR094C, strain hxt1, stronger effect = lower value 1.01 | locus YHR200W, strain rpn10, stronger effect = lower value 0.922 | locus YIL125W, strain kgd1, stronger effect = lower value 1.02 | locus YJL092W, strain hpr5, stronger effect = lower value 0.984 | locus YJL095W, strain BCK1 (second series), stronger effect = lower value 0.927 | locus YJL115W, strain asf1, stronger effect = lower value 0.984 | locus YJL129C, strain trk1, stronger effect = lower value 0.953 | locus YJL134W, strain LCB3, stronger effect = lower value 0.996 | locus YJL154C, strain vps35, stronger effect = lower value 0.964 | locus YJL164C, strain tpk1, stronger effect = lower value 0.968 | locus YJL166W, strain qcr8, stronger effect = lower value 0.984 | locus YJL187C, strain SWE1, stronger effect = lower value 0.973
